The source of these data is PubChem BioAssay.

Assay [1] is described as follows: inhibitors of TNFa-induced NFkB p65 translocation, primary screen, imaging, HUVEC, MLSMR starter and 10KST1 sets (AID 438;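 active = inhibition above 20% together with a positive visual image hit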;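 also: compound added about 3h40 before a 20 min TNFalpha stimulation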;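 as to inhibition: signal is the nuclear over cytoplasmic p65 intensity ratio per well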). Conditions: HUVEC TNFa-induced p65 nuclear translocation; cell count: measured here: nuclei count (cytotoxicity indicator), at 2.08 µM; inhibition: at 2 µM, stronger effect = higher value, 0% TNFa-plus-vehicle, 100% no-TNFa wells.
Assay [2] can be described thus: reduction of polyQ htt aggregates in cells – imaging, exon1htt(103Q)mCFP cells, high-content imaging, primary screen (AID 483;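 active = visual image review flags a hit and inhibition of aggregation exceeds 20%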;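 also: compound exposure lasted 3 days before fixation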;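 as to nuclei count: percent of the per-plate median nuclei count of sample wells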). Conditions: exon1htt(103Q)mCFP cell line, aggregate imaging, at 2 µM; inhibition of aggregation: stronger effect = higher value; nuclei count: measured here: cell count, toxicity.
A short description of assay [3]: endothelial E-selectin expression blockers – imaging, HUVEC, immunofluorescence, MLSMR starter and 10KST1 sets, primary screen (AID 487;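 active = visually confirmed hit in the image check and inhibition above 20%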;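 as to inhibition: signal is fraction of cell area covered by stained E-selectin grains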;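 as to nuclei count: 100% = median nuclei count of all wells on the same plate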). Particulars: HUVEC TNFalpha-induced E-selectin immunofluorescence imaging, at 2 µM; inhibition: stronger effect = higher value; nuclei count: measured here: cell number, toxicity.
Assay [4] is described as follows: Primary imaging screen for DUSP6 inhibitors that restore phospho-Erk in transfected HeLa cells, chemical complementation (AID 609;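 active = compounds giving at least 50% inhibition in the cell-based MKP-3 phosphatase rescue imaging test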;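 as to inhibition: phospho-Erk level distribution per well compared with pooled transfected vehicle control wells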). Particulars: HeLa MKP-3 transfected, phospho-Erk imaging KS statistic, at 10 µM, cells stimulated with TPA for 15 min.
Assay [5] concerns the target Dual specificity protein phosphatase 6 (Homo sapiens) (UniProt Q16828). The description is as above. Conditions: HeLa MKP-3 transfected, phospho-Erk imaging KS statistic; at 10 µM; stronger effect = higher value; cells stimulated with TPA for 15 min.
Assay [6] has as its target Voltage-gated potassium channel subunit beta-2 (Rattus norvegicus) (UniProt P62483). Kind of assay: inhibitors of rat Kvbeta2 reductase activity – biochemical, NADPH fluorescence, primary screen (AID 622;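 active = fluorescence slope higher than the sample average by over 3 SD, cut at about -0.22 in these data, passing the limit was not always enough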;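 also: slope of raw intensity against log time taken from 70 to 1610 s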). Particulars: recombinant KvBeta, 4-cyanobenzaldehyde reduction, at 10 µM, stronger effect = higher value.
The target is the same in assay [7]. Description: enhancers of rat Kvbeta2 NADPH turnover – biochemical, NADPH fluorescence, primary screen (AID 623;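 active = NADPH fluorescence slope more negative than the mean of all samples by about 3 SD, 99.7% confidence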;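 also: fluorescence intensity change per second fitted from 20 to 320 s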). Conditions: Recombinant KvBeta, NADPH fluorescence decrease slope, 10 min; at 10 µM; stronger effect = lower value.
Assay [8] deals with Muscarinic acetylcholine receptor M4 (Homo sapiens) (UniProt P08173). Kind of assay: M4-linked GIRK flux change, two-sided – cell-based, HEK293 M4/GIRK, thallium flux, BTC-AM, M4 allosteric agonist project, primary screen (AID 625;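 active = fluorescence slope after compound addition differing from the mean of all tested samples at 99.7% confidence, mostly higher but some lower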;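 also: thallium influx through GIRK channels coupled to M4 in HEK293 cells with BTC-AM dye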). Particulars: at 10 µM, actives lie on both sides.
Muscarinic acetylcholine receptor M4 (Homo sapiens), sequence (P08173 whole entry, looked up): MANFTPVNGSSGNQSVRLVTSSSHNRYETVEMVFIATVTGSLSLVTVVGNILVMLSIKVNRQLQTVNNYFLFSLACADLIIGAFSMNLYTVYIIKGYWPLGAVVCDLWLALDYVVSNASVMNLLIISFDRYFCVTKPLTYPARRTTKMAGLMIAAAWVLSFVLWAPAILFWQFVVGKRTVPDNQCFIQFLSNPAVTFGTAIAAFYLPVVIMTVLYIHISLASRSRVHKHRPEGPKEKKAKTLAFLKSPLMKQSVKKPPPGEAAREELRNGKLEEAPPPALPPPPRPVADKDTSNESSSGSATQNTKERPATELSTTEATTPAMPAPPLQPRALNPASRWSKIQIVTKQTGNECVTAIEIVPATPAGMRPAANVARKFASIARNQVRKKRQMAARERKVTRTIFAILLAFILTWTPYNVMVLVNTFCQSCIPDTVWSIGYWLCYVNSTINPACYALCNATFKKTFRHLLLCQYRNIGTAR
Assay [9] can be described thus: inhibitors of larval lipid processing in zebrafish, primary screen, whole organism, PED6 fluorescence, gall bladder and intestine (AID 686;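 active = a full or partial loss of lipid-probe fluorescence in the fish gall bladder, intestine or both, judged by eye; inactive = no fluorescence loss, or compound toxic to the fish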;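 also: larvae 5 to 7 days old with five fish per well; signal comes from phospholipase A2 cleavage of quenched PED6 carried via bile; overnight exposure to compound and PED6 before scoring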). Particulars: Zebrafish larvae PED6 lipid processing, fluorescence scoring; screened at 20 µM (by protocol).
A short description of assay [10]: loss of swimming-algae plug formation – whole organism, Chlamydomonas reinhardtii, WT vs cilia-less mutant, absorbance, 96-well, primary screen (AID 463189).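 Also: 0% = wild type cc124 cells in DMSO and 100% = ciliumless bld1 mutant cells.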 Conditions: Chlamydomonas reinhardtii gravitaxis, OD600 absorbance, 2 days; at 10 µM; stronger effect = higher value.
A short description of assay [11]: blockers of RIG-like receptor reporter activation – cell-based, Sendai virus stimulus, luciferase, 10K MLSCN set, TLR/RLR signaling modifier project, primary screen (AID 602276;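 active = inhibition at or above 50% at 10 µM; inactive = inhibition below 50%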;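 also: firefly luciferase from ISG56 promoter only with Renilla not read in this screen; 0% = Sendai virus plus DMSO and 100% = medium plus DMSO without virus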). Particulars: HEK293 RL24 IRF3 luciferase reporter, at 10 µM, stronger effect = higher value. On the technique in general: Reporter assays use an easily measured gene product as a stand-in for the process of interest.

Assay [12] can be described thus: TLR3 IRF3 reporter activation blockers – cell-based, poly I:C stimulus, luciferase, 10K MLSCN set, primary screen (AID 602277;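 active = inhibition of the reporter signal at or above 50%; inactive = inhibition below 50%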). Conditions: HEK293-TLR3 RL24 IRF3 luciferase reporter, at 10 µM, stronger effect = higher value.
The target of assay [13] is Alpha-2C adrenergic receptor (Homo sapiens) (UniProt P18825). Description: compounds altering alpha2C-coupled GIRK flux – cell-based, HEK293 alpha2C/GIRK1/2, thallium flux, primary screen (AID 624;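 active = fluorescence slope after compound addition differing from the mean of all screened samples at 99.7% confidence, in either direction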;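 also: slope of fluorescence ratio to pre-addition baseline per second over 15 to 24 s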). Conditions: thallium flux BTC fluorescence, at 10 µM, actives lie on both sides.
Alpha-2C adrenergic receptor (Homo sapiens), sequence (P18825 whole entry, looked up): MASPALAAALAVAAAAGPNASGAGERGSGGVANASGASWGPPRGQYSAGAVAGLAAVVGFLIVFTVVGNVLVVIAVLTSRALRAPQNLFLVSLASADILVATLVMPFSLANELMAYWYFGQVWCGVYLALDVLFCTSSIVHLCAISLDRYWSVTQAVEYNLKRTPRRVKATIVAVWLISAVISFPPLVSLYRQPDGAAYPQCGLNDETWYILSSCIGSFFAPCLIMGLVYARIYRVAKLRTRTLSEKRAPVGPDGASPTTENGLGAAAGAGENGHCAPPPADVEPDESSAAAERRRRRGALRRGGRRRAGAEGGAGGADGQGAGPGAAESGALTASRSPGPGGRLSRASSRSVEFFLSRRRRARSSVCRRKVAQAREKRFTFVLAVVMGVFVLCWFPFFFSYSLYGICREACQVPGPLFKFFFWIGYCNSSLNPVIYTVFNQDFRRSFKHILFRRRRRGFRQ
The mark [14] stands for this setting: measured here: cell density z-score.
Where [15] appears, read: measured here: nuclear c-Myc green intensity z-score.
[16] abbreviates: measured here: nuclear pErk red intensity z-score, stronger effect = higher value.

Where “and” joins values, the source holds several entries; their conditions need not be identical. Identical values can stand only once. Calls of active or inactive are those of the source.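 The calls were made as follows, unless noted: active = inhibition at or above 50% relative to wild type and mutant plate controls; inactive = inhibition below 50%.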

Voltage-gated potassium channel subunit beta-2 (Rattus norvegicus), sequence (P62483 whole entry, looked up): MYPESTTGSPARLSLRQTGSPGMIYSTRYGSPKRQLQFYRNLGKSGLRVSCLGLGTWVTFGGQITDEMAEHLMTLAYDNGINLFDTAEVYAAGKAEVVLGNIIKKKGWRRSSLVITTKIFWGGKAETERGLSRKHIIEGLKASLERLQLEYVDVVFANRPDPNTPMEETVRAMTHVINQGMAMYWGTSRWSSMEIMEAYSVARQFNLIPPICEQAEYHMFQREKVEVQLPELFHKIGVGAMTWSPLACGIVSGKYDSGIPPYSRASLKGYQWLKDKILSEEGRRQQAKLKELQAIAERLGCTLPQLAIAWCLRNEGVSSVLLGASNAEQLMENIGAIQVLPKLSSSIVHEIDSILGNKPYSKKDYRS
Dual specificity protein phosphatase 6 (Homo sapiens), sequence (Q16828 whole entry, looked up): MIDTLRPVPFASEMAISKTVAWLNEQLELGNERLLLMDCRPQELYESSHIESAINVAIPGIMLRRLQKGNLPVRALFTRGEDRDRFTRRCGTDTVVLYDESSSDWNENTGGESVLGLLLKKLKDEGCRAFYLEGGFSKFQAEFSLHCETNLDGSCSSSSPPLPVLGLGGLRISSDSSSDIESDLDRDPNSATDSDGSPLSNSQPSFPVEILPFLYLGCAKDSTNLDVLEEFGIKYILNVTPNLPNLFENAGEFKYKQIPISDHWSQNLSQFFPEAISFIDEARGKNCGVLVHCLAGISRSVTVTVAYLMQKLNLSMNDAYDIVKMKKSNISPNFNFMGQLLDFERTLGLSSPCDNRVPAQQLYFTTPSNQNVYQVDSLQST

In the case of `CCOc1ccccc1N1CCN(c2nc3ccccc3nc2C(C#N)C(=O)OC)CC1` (stereo unspecified), the cell count in assay [1] is 535. Also, the inhibition in [1] was 0.2% (inactive); in assay [3], -43.1% (inactive); in assay [5] it was -9.53% (inactive); in [10] it was -13.8% (inactive); in assay [11] it was 10.2% (inactive); in [12], 16.1% (inactive). The inhibition of aggregation in assay [2] was -3.8% (inactive). In addition, the nuclei count in [2] worked out at 106%; in [3] it was 102%. In addition, the z-score in assay [4] (setting [14]) is -0.286; in assay [4] (setting [15]) it was 0.234; in assay [4] (setting [16]) it was 1.2. In addition, the fluorescence slope in assay [6] was -0.501 (inactive); in [8], 0.00534 (inactive). Also, the NADPH fluorescence slope in assay [7] is -7e-05 (inactive). In addition, the outcome in [9] was inactive.

Consider `CC1(C)SC2[C@H](NC(=O)C(NC(=O)N3CCNC3=O)c3ccccc3)C(=O)N2C1C(=O)O` (stereo partly specified), for which the cell count in [1] was determined as 705. For the same compound, the inhibition in [1] is -9.5% (inactive); in assay [3], -58.5% (inactive); in [5] it was 15.3% (inactive); in [10], 6.16% (inactive); in [11], 3.1% (inactive); in assay [12], 37.2% (inactive). In addition, the nuclei count in [3] came out at 117%. Also, the z-score in [4] (setting [14]) was 0.0464; in assay [4] (setting [15]) it was -0.196; in [4] (setting [16]), -0.885. The fluorescence slope in [6] is -0.461 (inactive). The NADPH fluorescence slope in assay [7] is -5.2e-05 (inactive). The slope in assay [13] was 0.00535 (inactive). Also, the compound was classed as inactive in [9].

`COc1ccccc1OCC(O)COC(N)=O` (stereo unspecified): the cell count in assay [1] stood at 634. Further, the inhibition in assay [1] is 2.6% (inactive); in assay [5] it was 19% (inactive); in assay [10], -8.84% (inactive); in assay [11], 9.33% (inactive); in [12] it was 35.1% (inactive). Further, the inhibition of aggregation in assay [2] was -4.9% (inactive). The same compound had a nuclei count in assay [2] of 109%. In addition, the z-score in assay [4] (setting [14]) is -1.14; in assay [4] (setting [15]), 0.796; in assay [4] (setting [16]), 1.17. Moreover, the fluorescence slope in [6] was -0.507 (inactive). Also, in [7], the NADPH fluorescence slope is -3.9e-05 (inactive). In addition, the slope in assay [13] was 0.00504 (inactive). Also, the call in [9] was inactive.

`C[C@H](CS)C(=O)N1CCC[C@H]1C(=O)O`: the cell count in assay [1] is 555. For the same compound, the inhibition in [1] was 1.6% (inactive); in assay [3], -80.8% (inactive); in assay [5] it was 12.4% (inactive); in assay [10], -3.81% (inactive) and 9.89% (inactive); in assay [11], -6.06% (inactive); in assay [12], 12.3% (inactive). In assay [3], this compound yielded a nuclei count of 124%. For the same compound, the values for the z-score in [4] (setting [14]), in assay [4] (setting [15]) and in [4] (setting [16]) were 0.625, -1.55 and 1.02, respectively. Also, in assay [6], the fluorescence slope was -0.485 (inactive). The NADPH fluorescence slope in [7] is -4e-05 (inactive). In addition, the slope in assay [13] is 0.00488 (inactive).

On to `O=c1cc(NCc2ccccc2)nc2n1CCCS2`, for which the cell count in assay [1] is 572. Also, the inhibition in [1] is -1.5% (inactive); in [5], -4.7% (inactive); in assay [10] it was 4.05% (inactive); in assay [11], -14.4% (inactive); in assay [12] it was -33.9% (inactive). Moreover, in assay [2], the inhibition of aggregation was -16.3% (inactive). This compound had a nuclei count in assay [2] of 94.5%. The figures for the z-score in [4] (setting [14]), in assay [4] (setting [15]) and in assay [4] (setting [16]) were -0.588, -0.473 and -1.35, respectively. Also, the fluorescence slope in [6] is -0.506 (inactive). For the same compound, the NADPH fluorescence slope in [7] was -0.000115 (inactive). Besides, the slope in [13] was 0.00575 (inactive). Further, the compound was called inactive in assay [9].

In the case of `COC(=O)C1=C(C)NC(C)=C(C(=O)OC)C1c1ccccc1[N+](=O)[O-]`, in assay [1], the cell count came to 548. Further, the inhibition in assay [1] is -5.5% (inactive); in assay [3], -80.3% (inactive); in assay [5], 13.3% (inactive); in assay [10] it was -13.6% (inactive) and -16.5% (inactive); in [11], 12.4% (inactive); in assay [12] it was 13.4% (inactive). Also, the nuclei count in assay [3] is 116%. Moreover, the figures for the z-score in assay [4] (setting [14]), in assay [4] (setting [15]) and in [4] (setting [16]) were 1.16, 0.789 and -0.998, respectively. For the same compound, in assay [6], the fluorescence slope was -0.461 (inactive). Also, the NADPH fluorescence slope in [7] was -1.4e-05 (inactive). Moreover, in assay [13], the slope is 0.00935 (inactive). Moreover, the compound was classed as inactive in assay [9].

A word on the inhibition: it is the change of the read-out against control, counted positive when it falls.
